# From PubChem BioAssay
# uPA generation: blocks generation of uPA at the cell surface | cell surface uPA generation assay, qHTS | Potency, µM (highest dose often 38.3 µM), without a hit: at the highest dose activity change, negative = inhibition, most hits filed as inhibitors | 330,000 tested, 0.31% active; active = well fitted inhibition curve with a large enough effect; inconclusive = small, poorly fitted or top-dose-only effect; inactive = no such curve, though single readings can be large or run the other way; tested in mouse RAW 264.7 cells; also: % is scaled to controls: 0 for no effect and ±100 for the full control effect; nearly all actives have a fitted effect of over 55% in size
# FUS suppressor: rescues growth of FUS-expressing yeast; S. cerevisiae FUS-expressing, growth rescue, OD600, 24 h; 390,000 tested, 0.24% active; Potency, µM (series often up to 76.6 µM), most hits filed as activators;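 also: plate controls were DMSO vehicle for no effect and reference control for full effect; nearly all actives have a fitted effect of over 55% in size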
#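 Toxicity suppression screen in FUS-yeast. Cells induced with 2% galactose, starting OD 0.005, treated 24hr at 30C with compounds at multiple final concentrations; growth by OD600.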
# Chronic BCR inh: blocks chronic active B-cell receptor signaling | 340,000 tested, 0.05% active | Potency, µM (titrated, usually from 46.1 µM), inactives show top-dose activity change, negative = inhibition, most hits filed as inhibitors | ABC-DLBCL IkBa-CBG/CBR reporter, luminescence ratio, 4 h | AID 493014; active = well fitted inhibition curve with a large enough effect in the signal ratio, with a control signal flat, not every such curve was filed as active; inconclusive = small, poorly fitted or top-dose-only effect, or effect the other way, or a change in a side signal; the % refers to the signal ratio;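 also: plate controls were basal doxycycline-induced cells for no effect and cells given 10 µM MG132 for full effect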
#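 TMD8 human ABC-DLBCL cells with doxycycline-inducible IκBα–green luciferase fusion and unfused red luciferase, in 0.5% FBS medium; compounds up to 46 uM, 4 h at 37C. Green/red luminescence ratio, filter-overlap corrected, fitted to concentration-response curves.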
# aSyn yeast inh: alpha-synuclein toxicity inhibition in yeast | Yeast expressing alpha-synuclein, growth rescue, BacTiter-Glo, 24 h | Potency, µM (top dose mostly 46.1 µM), inactives show at the highest dose growth rescue (activation), most hits filed as activators | 370,000 tested, 0.14% active; also: % of control where 0% means no effect; nearly all actives have a fitted effect of over 65% in size
#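 Rescue of yeast growth: cells expressing toxic alpha-synuclein, induced in galactose at OD600 0.02, incubated with compound 24 h at 30 C. ATP luminescence quantified growth; inhibitors of toxicity appear as activators.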
# Abeta yeast res: restores growth of yeast expressing A-beta42 peptide; yeast expressing A-beta42, growth rescue, OD600, 48 h; response scale: 0% DMSO, 100% iron-clioquinol control; Potency, µM (highest dose often 46.1 µM), hits mostly activators; 410,000 tested, 0.063% active; AID 1347071; also: nearly all actives have a fitted effect of over 55% in size
#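 Yeast A-beta toxicity model in growth medium with pinned compounds, 48 h at 30 C; growth read as absorbance at 600 nm. Normalized to FeCl3/clioquinol equimolar mix (positive) and DMSO (negative).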
# TDP43 rescue: inhibitors of TDP-43 toxicity in yeast | TDP-43 expressing yeast growth rescue, BacTiter-Glo, 24 h | Potency, µM (titrated, usually from 46.1 µM), for inactives: at the highest dose growth rescue (activation), hits mostly activators | 410,000 tested, 1.8% active | AID 652104; also: % of control where 0% means no effect; nearly all actives have a fitted effect of over 50% in size
#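 Readout is BacTiter-Glo luminescence of cell growth, so inhibitors register as activators. TDP-43-expressing yeast at OD600=0.02 in galactose medium, after raffinose pregrowth to mid-log, were incubated with compound for 24 hr at 30 deg C.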
# * marks the source's active call; other numbers are inactive results; i = inactive; ? = inconclusive; / = no result shown; [ ] = dose if it differs, or a comment. Shown are actives, neighbours in structure and some others; about 2.3% of the full set was active somewhere. Unless noted, calls follow the shape of the dose curve; as a rule, active = well fitted curve in the direction sought with a large enough effect; inconclusive = small, poorly fitted or top-dose-only effect, or another doubt; inactive = no such curve, though single readings can be large; an effect the other way counts as inactive or inconclusive. Potency is read from the fitted curve at half-maximal effect.
SMILES,uPA generation,FUS suppressor,Chronic BCR inh,aSyn yeast inh,Abeta yeast res,TDP43 rescue
O=C(CCNS(=O)(=O)c1ccc2c(c1)CCN2C(=O)C1CC1)N1CCN(c2cccc(Cl)c2)CC1,/,?,/,0%,i,-18%
Cc1cccc(C)c1-n1nnnc1C1c2ccccc2C(=O)N1CCc1ccccc1F (stereo unspecified),/,i,/,8%,i,35µM*
CCOC(=O)N1CCN(C(=O)C[C@H]2C[C@@]3(C(=O)OC)C(=C[C@H](C(C)C)O[C@@H]3C3CC3)N(CCC3=CCCCC3)C2=O)CC1,/,13µM*,/,/,/,/
O=C(c1ccc(-c2ccc(Cl)cc2Cl)o1)N1CCOCC1,?,i,-3%,5%,i,18µM*
CC1(C(=O)c2ccccc2)C2c3c(ccc4ccccc34)OC(=O)C21C(=O)N1CCOCC1 (stereo unspecified),9%,i,1%,7%,?,18µM*
Cc1ccc(-n2c(CCC(=O)O)ccc2-c2cccs2)cc1C,1%,i,6%,5%,i,12%
CCN(CC)C(=O)N1c2ccccc2Sc2ccccc21,-3%,i,4%,-10%,i,5%
O=c1c2ccc([N+](=O)[O-])cc2ncn1CCOc1ccccc1,-3%,i,14%,3%,i,23%[9.22 µM]
CCc1ccccc1S(=O)(=O)Cc1ccc(C(=O)NCCc2ccc(Cl)cc2)o1,/,?,/,/,i,35µM*
CCCC(C(=O)c1ccccc1)n1cncn1 (stereo unspecified),0%,i,11%,-1%,i,-15%
C/C(Cc1ccccc1)=N\NC(=O)c1cc(C(C)(C)C)[nH]n1,-5%,i,3%,1%,i,17%
COc1ccc2c(c1)-c1c(ssc1=S)C(C)(C)N2C(=O)CSC1=NCCS1,1%,i,-7%,7%,i,?
O=C(c1ccccc1)c1coc2c1C(=O)c1ccccc1C2=O,7%,i,-3%,-28%,i,?
O=C(CNc1ccc2ccccc2c1)N/N=C/c1ccc([N+](=O)[O-])o1,-7%,i,0%,6%,i,-4%[0.397 µM]
OC[C@@H]1CN(Cc2ccc(Cl)cc2)C[C@H](n2cnc3c(N4CCOCC4)ncnc32)O1,/,i,/,0%,i,14%
CC(O)(c1cccc(F)c1)c1nc(-c2cccc(C(F)(F)F)c2)cs1 (stereo unspecified),/,i,/,-44%,i,-94%
Cc1ccc(S(=O)(=O)N(C)C)cc1NC(=O)c1cc(-c2ccncc2)nc2ccccc12,-33%,?,-1%,10%[1.84 µM],i,-32%
Cn1ncc2c(O/N=C(\N)c3ccc(C(F)(F)F)cc3)ncnc21,2.8µM*,i,?,-75%,i,-92%
CC(C)c1ccc2nc(NC(=O)C3CC3)sc2c1,?,i,20%,-15%,i,22µM*
Cc1nn2c(-c3ccccc3)ccnc2c1Br,-12%,i,1%,4%,i,20µM*
Cc1nnc(NC2CCCCC2)[nH]c1=O,-3%,i,10%,4%,i,15%
O=[N+]([O-])c1cc(S(=O)(=O)Oc2ccccc2)ccc1Cl,-2%,/,/,-6%,i,11µM*
Cn1c(SCc2c(Cl)cccc2Cl)nnc1-c1cccs1,-5%,i,-4%,12%,i,18µM*
CCCCN(C)C(=O)c1cn(-c2cccc(OC)c2)c(=O)c2ccccc12,-3%,i,0%,0%,i,1%
C[C@@H]1CN([C@H](C)CO)C(=O)c2cc(NC(=O)Cc3cn(C)c4ccccc34)ccc2O[C@H]1CN(C)C(=O)Nc1ccc2c(c1)OCO2,25%,32µM*,-1%,2%,i,0%
CC(C)Oc1ccc(F)cc1-c1cc(C(=O)NC2CCCCC2)[nH]n1,/,i,/,-7%,i,16µM*
CCN(C(=S)Nc1ccc(C(C)=O)cc1)C1CCCCC1,-2%,i,2%,14%,i,22µM*
CN(C(=O)CC1C(=O)NCCN1Cc1c(F)cccc1Cl)C1CCOCC1 (stereo unspecified),2%,i,-1%,3%,i,-21%
